Results from PubChem BioAssay (NCATS).
Inconclusive results are not listed. Where a call stands in place of a potency, no number is given. Active and inactive are the calls of the source. The call rests on the fitted dose curve; in most records, active means well fitted cell-killing curve with a large enough effect; inconclusive means small, poorly fitted or top-dose-only effect; inactive means no such curve, though single readings can be large or run the other way.
Potency means the concentration at half of the fitted maximal effect.

Assay: qHTS of pediatric cancer cell lines to identify multiple opportunities for drug repurposing: Primary screen for SK-N-MC cells (AID 1347093)
Conditions: SK-N-MC viability, CellTiter-Glo luminescence, 48 h; series mostly up to 46 µM
Source text: Drug repurposing or repositioning has been offered as a strategy for drug development in oncology programs. This approach has special potential for childhood cancers and other rare or orphan diseases, where the expected return on new drug development has been a disincentive to pharmaceuticals.
In this project we exploit the poly-pharmacology of drugs to discover new indications via phenotypic screening of a panel of 19 well-characterized cell lines derived from solid tumors seen in children and adolescents. The goal is to identify approved drugs with previously unrecognized anticancer properties that has the potential to reveal new mechanisms and biological processes involved in carcinogenesis or drug resistance. We employed a titration-based paradigm (quantitative high-throughput screening or qHTS), where all compounds were tested at multiple concentrations for their effect on cell viability. Concentration-response curves (CRCs) were derived directly from the primary screen, and both potency and efficacy values were used to identify compounds with robust bioactivity profiles. We screened the NIH Chemical Genomics Center (NCGC) Pharmaceutical Collection (NPC) and Mechanism Interrogation Plate (MIPE) small molecule collections of approved and investigational compounds against these cell lines; and measured metabolically active cells after 48 hours of compound treatment as a proxy for cell viability.
Assay Submitter: Nathalia J. Martinez, National Center for Advancing Translational Sciences, National Institutes of Health, Rockville, MD, USA; email: natalia.martinez@nih.gov
[1] Shen, M et al. Quantitative high-throughput phenotypic screening of pediatric cancer cell lines identifies multiple opportunities for drug repurposing. Oncotarget 2017 Dec 19;9(4):4758-4772. PMID 29435139.
The cells were obtained from University of North Carolina (UNC), Pediatric Preclinical Testing Program (PPT), and Coriell Institute (CI).
qHTS cell viability assay:
Cells were assayed in growth media at a density of 500-1,000 cells/well. Five microliters of cells were dispensed into 1,536-well, white, solid-bottom, TC-treated plates (Greiner Bio One) using a multidrop dispenser and incubated at 37 degrees C, 5% CO2, under a humidified atmosphere for 5 hours. Twenty-three nanoliters of compounds and controls (neutral control DMSO or positive control bortezomib at final concentration of 2.3 µM) were subsequently transferred by Kalypsys pintool. For primary screens, the MIPE collection was tested at 11-point dilutions (final concentrations range from 0.78 nM to 46 µM) and the NPC collection at 8-point dilutions (final concentrations range from 0.59nM to 46 µM). Compounds tested in follow-up screens were assayed at 11-point dilutions. Cells were incubated for 48 hours, followed by addition of 3 uL of CellTiter-Glo (Promega). After a 15 min incubation at room temperature, samples were analyzed for luminescence intensity using a ViewLux High-throughput CCD imager equipped with clear filters.
For Cc1cccc(C)c1NC(=O)c1cc(S(N)(=O)=O)c(Cl)cc1O, the Potency was “inactive”. In the case of Cc1onc(-c2ccccc2)c1C(=O)Cl, the Potency is reported as “inactive”. In the case of Cc1ccc(Cl)c(OCC(O)CNC(C)(C)C)c1 (stereo not given), the Potency is reported as “inactive”. In the case of CCCCCC1Nc2cc(C(F)(F)F)c(S(N)(=O)=O)cc2S(=O)(=O)N1 (stereo not given), the Potency is reported as “inactive”. With CN1CCN(N)CC1 the Potency was “inactive”. In the case of CCCC(=O)OCOC(=O)C1=C(C)NC(C)=C(C(=O)OC)C1c1cccc(Cl)c1Cl (stereo not given), the Potency is reported as “inactive”. For O=C(O)c1[nH]n(-c2ccc(S(=O)(=O)O)cc2)c(=O)c1N=Nc1ccc(S(=O)(=O)O)cc1, the Potency was “inactive”. In the case of Fc1ccc(C(c2ccc(F)cc2)N2CCNCC2)cc1, the Potency is reported as “inactive”. For COc1ccc(-n2nc(CCC(=O)N(C)O)cc2-c2ccc(Cl)cc2)cc1, the Potency was 23.7 µM (active). For COc1cc(NS(=O)(=O)c2ccc(N)cc2)nc(C)n1, the Potency was “inactive”. With OC1(c2ccc(Cl)c(C(F)(F)F)c2)CCN(CCCC(c2ccc(F)cc2)c2ccc(F)cc2)CC1 the Potency was 6.68 µM (active). For CN1CCC(N(Cc2cccs2)c2ccccc2)CC1, the Potency was 26.6 µM (active). With C[C@H]1NCc2cc(-c3ccc4c(=O)c(C(=O)O)cn(C5CC5)c4c3OC(F)F)ccc21 the Potency was “inactive”. With CC[C@@H]([C@H](C)O)n1ncn(-c2ccc(N3CCN(c4ccc(OC[C@@H]5CO[C@@](Cn6cncn6)(c6ccc(F)cc6F)C5)cc4)CC3)cc2)c1=O the Potency was 11.9 µM (active). In the case of Cc1cc(O)c2c(O)c3c(O)cccc3cc2c1, the Potency is reported as “inactive”. With CC(C)OP(=O)(CP(=O)(OC(C)C)OC(C)C)OC(C)C the Potency was “inactive”. With CCCCCC(=O)O[C@]1(C(C)=O)CC[C@H]2[C@@H]3CCC4=CC(=O)CC[C@]4(C)[C@H]3CC[C@@]21C the Potency was 13.3 µM (active). In the case of CCOC(=O)C(=O)c1csc(NC=O)n1, the Potency is reported as “inactive”. With CC(C)(C)C(=O)OCOC(=O)C1N2C(=O)CC2S(=O)(=O)C1(C)C (stereo not given) the Potency was “inactive”. With C=C(C)C(=O)OCC(O)CO (stereo not given) the Potency was “inactive”. For Cc1coc2ccccc2c1=O, the Potency was “inactive”. For Cc1nc2n(c(=O)c1CCN1CCC(C(=O)c3ccc(F)cc3)CC1)CCS2, the Potency was “inactive”. In the case of CCCc1c2oc(C(=O)O)cc(=O)c2cc2c(=O)cc(C(=O)O)n(CC)c12, the Potency is reported as “inactive”. With CN(C(=O)C(Cl)Cl)c1ccc(OC(=O)c2ccco2)cc1 the Potency was “inactive”. In the case of CCc1cc2cc(OC)c(OC)cc2c(Cc2ccccc2)n1, the Potency is reported as “inactive”. With CCOC(=O)CN1CCCC1=O the Potency was “inactive”. With CCC1=C[C@@H]2CN(C1)Cc1c([nH]c3ccccc13)[C@@](C(=O)OC)(c1cc3c(cc1OC)N(C)[C@H]1[C@@](O)(C(=O)OC)[C@H](OC(C)=O)[C@]4(CC)C=CCN5CC[C@]31[C@@H]54)C2 the Potency was 0.0168 µM (active). With CCOc1ccccc1OCC1CNCCO1 (stereo not given) the Potency was “inactive”. In the case of O=C(Nc1ccc(S(=O)(=O)N2CCOCC2)cc1)c1cc(Cl)ccc1NS(=O)(=O)c1ccc(Cl)s1, the Potency is reported as 18.8 µM (active). In the case of O=C(Oc1ccccc1)c1cccc(C(=O)Oc2ccccc2)c1, the Potency is reported as “inactive”. For Cc1ccc2ccc(Cl)cc2n1, the Potency was “inactive”. In the case of CC(C)(C)C(O)/C=C/c1ccc2c(c1)OCO2 (stereo not given), the Potency is reported as “inactive”. In the case of CSCC[C@H](NC(=O)[C@H](Cc1c[nH]c2ccccc12)NC(=O)CCNC(=O)OC(C)(C)C)C(=O)N[C@@H](CC(=O)O)C(=O)N[C@@H](Cc1ccccc1)C(N)=O, the Potency is reported as “inactive”. With C[C@H](N)C(=O)N[C@@H](C)C(=O)NC1[C@H]2CN(c3nc4c(cc3F)c(=O)c(C(=O)O)cn4-c3ccc(F)cc3F)C[C@@H]12 (stereo not given in full) the Potency was “inactive”. In the case of COc1ccc(/C(C)=C/C(=O)O)c(OC)c1, the Potency is reported as “inactive”. For CC(C)=CCC/C(C)=C/CC/C(C)=C/C(=O)OCC(=O)[C@@]1(O)CC[C@H]2[C@@H]3CCC4=CC(=O)C=C[C@]4(C)[C@H]3[C@@H](O)C[C@@]21C, the Potency was “inactive”. For CCCCC/C=C\C/C=C\CCCCCCCC(=O)NC(C)c1ccccc1 (stereo not given), the Potency was 18.8 µM (active). With C[C@H]1C[C@H]2[C@@H]3CCC4=CC(=O)C=C[C@]4(C)[C@H]3C(=O)C[C@]2(C)[C@@]1(O)C(=O)CO the Potency was “inactive”. For CCCCNc1ccc(C(=O)OCCN(CC)CC)cc1, the Potency was “inactive”. For O=C(O)Cc1ccc(OCCNC[C@H](O)c2ccccc2)cc1, the Potency was “inactive”.
